Compound activity: PubChem BioAssay, several laboratories
Shown are actives, neighbours in structure and some others; about 4.8% of the full set was active somewhere.
tim23-1 inh: tim23-1 yeast growth inhibition | S. cerevisiae tim23-1 growth, BacTiter-Glo luminescence, 24 h | inhibition, % at 20 µM | 330,000 tested, 1.3% active | AID 463212;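 active means growth inhibition of the mutant yeast at or above 50%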;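 further: temperature-sensitive mutant grown at 25 °C; plate controls were DMSO-treated mutant yeast for no effect and medium wells lacking yeast for full effect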
TIM10 inh: inhibits growth of TIM10 yeast strain; 330,000 tested, 1.4% active; S. cerevisiae TIM10 strain growth, BacTiter-Glo luminescence, 24 h; inhibition, % at 10 µM; AID 463195;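 active means inhibition of 40% or more at the single tested concentration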;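 further: wild-type TIM10 isogenic control strain grown at permissive 25 °C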
tim10-1 inh: inhibits growth of tim10-1 mutant yeast; S. cerevisiae tim10-1 ts strain growth, BacTiter-Glo, 24 h; 330,000 tested, 2.2% active; inhibition, % at 20 µM;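 active means inhibition of at least 40%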;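 further: mutant grown at 25 °C; 0% = DMSO wells with yeast and 100% = wells holding no yeast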
NALP1 inh: inhibitors of NALP1 inflammasome in yeast | inhibition, % at 10 µM | S. cerevisiae NALP1/ASC/caspase-1 growth, X-gal OD620, 72 h | AID 2071 | 280,000 tested, 0.61% active; in the data active means inhibition mostly above about 24%, no sharp cut-off; inactive means mostly below about 32%
PfHsp90 yeast 2: reduces growth (ATP signal) of yeast expressing P. falciparum Hsp90 | S. cerevisiae expressing PfHsp90, BacTiter-Glo ATP, 48 h; yeast lacking PDR1 and PDR3 efflux regulators | 310,000 tested, 0.32% active | inhibition, % at 9.4 µM;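 active means every replicate shows inhibition above about 80%, whatever the replicate mean, limit read from the data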;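 further: 0% = DMSO neutral controls and 100% = 20 µM radicicol positive controls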
SKKanGAS inh: inhibitors of SKKanGAS S. pyogenes growth in kanamycin (SK-promoter or general growth effect); BacTiter-Glo, 6 h; inhibition, % at 7.5 µM; 300,000 tested, 1.3% active; AID 1662;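 active means mean replicate score, as percent of positive control median, at least 50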;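 further: strain carries kanamycin resistance gene driven by streptokinase promoter and grows in 40 µg/ml kanamycin; loss of luminescence reflects streptokinase promoter inhibition or plain growth inhibition; 0% = median of DMSO wells and 100% = positive control at its reference dose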
tim10-1 confirm: confirmation of tim10-1 mutant yeast growth inhibitors. inhibition, % at 20 µM. shares compounds with tim10-1 inh. 7,400 tested, 56% active. S. cerevisiae tim10-1 ts strain growth, BacTiter-Glo, 24 h;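 active means inhibition of yeast growth at or above a set limit in either of two repeat tests at 20 µM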;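 further: tim10-1 mutant grown at permissive 25 °C to find synthetic lethal compounds; 0% = DMSO yeast wells and 100% = medium wells without yeast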
An asterisk follows results filed as active; nt = no result shown.

SMILES | tim23-1 inh | TIM10 inh | tim10-1 inh | NALP1 inh | PfHsp90 yeast 2 | SKKanGAS inh | tim10-1 confirm
Nn1c(Cc2ccccc2F)nnc1SCC(=O)N1CC(=O)Nc2ccccc21 | 14 | -1 | -16 | 6 | nt | -23 | nt
COc1ccc(C=NNc2nc3ccccc3s2)cc1 | nt | nt | nt | nt | -2 | nt | nt
COc1ccc(C(=O)Nc2ccc(Cl)c(Cl)c2)c(OC)n1 | -5 | -12 | 9 | 16 | -7 | 4 | nt
O=S(=O)(c1ccc(F)cc1)N1CCN(CC(O)COc2ccccc2F)CC1 (stereo not drawn) | 15 | -4 | 10 | 16 | 12 | -1 | nt
CN1C(=O)NC(=O)C1c1ccccc1 (stereo not drawn) | nt | nt | nt | nt | -9 | nt | nt
COc1ccc([C@H]2CC(=O)C=C(c3ccc4ncccc4c3)C2)cc1 | 15 | -2 | 4 | nt | 14 | nt | nt
COc1ccc(N(CCN2C(=O)c3ccccc3C2=O)C(=O)c2cccc([N+](=O)[O-])c2)cc1 | 49 | 35 | 40 | 8 | -16 | 1 | 35*
COc1cc(/C=C2\SC(=S)N(NC(=O)c3ccccc3OC)C2=O)ccc1O | 12 | 19 | 2 | 19 | 13 | 22 | nt
Cc1cccc(NC2(C(F)(F)F)N=C3SCCN3C2=O)n1 (stereo not drawn) | 19 | 6 | 17 | 3 | -1 | -7 | nt
Cc1cccc(C)c1OCCOC(=O)c1n[nH]c2ccccc12 | 46 | 38 | 26 | 6 | -36 | 5 | nt
Clc1ccccc1Oc1cnc2ccccc2n1 | 10 | 2 | 18 | -29 | 13 | 15 | nt
O=C(c1csc2c1CCCC2)N1CCN(c2ncccn2)CC1 | 16 | 21 | 22 | 8 | 9 | 4 | nt
CCCCCCCSc1nsc(N)n1 | 43 | 24 | 45* | -71 | nt | -9 | 21
CC(=O)c1cnn(-c2ccc(Cl)cc2)c1C | 4 | 14 | 14 | 14 | 4 | -4 | nt
O=C(CSc1nnc(COc2ccc(F)cc2)o1)N1c2ccccc2CCc2ccccc21 | 25 | 8 | 42* | -10 | nt | 2 | 16
O=c1c(-c2ccco2)[n+]([O-])c2ccccc2n1OCc1ccccc1F | 28 | 26 | 30 | 22 | 12 | -14 | nt
CC(=O)n1cc(CO)c2ccccc21 | 2 | -2 | -13 | 3 | -25 | 1 | nt
CN1CCCC(CC2Oc3ccccc3Sc3ccccc32)C1 (stereo not drawn) | 4 | 19 | 40* | 37 | 21 | -5 | 20
CCN1C(=O)C(O)(CC(=O)/C=C/C=C/c2ccccc2)c2ccccc21 (stereo not drawn) | 28 | 23 | 35 | 10 | nt | -4 | nt
CC(C)/C(=N\NS(=O)(=O)c1ccc(Br)cc1)c1cccs1 | 36 | 21 | 41* | -2 | 9 | 14 | 34*
COc1ccc(N2CCN(C(CNC(=O)C(=O)NCCC3=CCCCC3)c3ccco3)CC2)cc1 (stereo not drawn) | 6 | 6 | 15 | 24 | 13 | -7 | nt
Cc1nc2cc(C(F)(F)F)ccc2n1CCNc1nc(-c2ccc(F)cc2)cs1 | 15 | 13 | 46* | 29 | -22 | 15 | 22
COc1ccc2[nH]c(C(=O)N3CCN(c4ccccc4F)CC3)c(C)c2c1 | 45 | 19 | 47* | 12 | -61 | 10 | 33*
CCCn1c(NC(=O)c2ccc(Cl)c(S(=O)(=O)N3CCCC3)c2)nc2ccccc21 | 25 | 32 | 44* | 4 | 47 | 92* | 31*
Cc1ccc(-c2cc(-c3ccccc3)nc(N/N=C/c3cccnc3)n2)cc1 | 16 | 16 | 44* | nt | -2 | nt | 25
CCN(CC)C(=O)c1sc(NC(=O)c2cccs2)c(C#N)c1C | 33 | 16 | 44* | -5 | 22 | -9 | 25
Cc1ccnc(NC(=O)COC(=O)C2COc3ccccc3O2)n1 (stereo not drawn) | -3 | -3 | 64* | 19 | nt | nt | 10
CCNC(=S)N/N=C(\C)c1cccc([N+](=O)[O-])c1 | 35 | 29 | 44* | 21 | 6 | -2 | 26
